Data published in PubChem BioAssay (Tox21).
Inconclusive results are not listed. Entries that show only a call come without a potency. The source made the active and inactive calls. Calls come from the whole dose curve; as a rule, active = well fitted cell-killing curve with a large enough effect in the repeat runs; inconclusive = weak or mixed curves, or effect the other way; inactive = flat fitted curve, though single readings scatter.

Test: qHTS assay to identify small molecule agonists of the TGF-beta/Smad signaling pathway - cell viability counter screen (AID 1346829); note: nearly all actives have a fitted effect of over 45% in size; for activity change, negative = cytotoxicity: top concentration of the series differs between compounds
Settings: SBE-bla HEK293T viability, CellTiter-Glo luminescence, 5 h; series mostly up to 76.8 µM
Summary of the method: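 Same-well cytotoxicity: CellTiter-Glo added after the 2 hr room-temperature beta-lactamase substrate step, luminescence measured 30 min later; cells had 5 hr of compound at 37 C.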
Potency is the fitted concentration of half-maximal effect.

Row | SMILES | Potency | activity change, negative = cytotoxicity
1 | OCC1CC2CC1C1CCC(CO)C21 (stereo not drawn) | inactive | 
2 | CC(=O)/C(C)=C/C1C(C)=CCCC1(C)C (stereo not drawn) | inactive | 
3 | O=[N+]([O-])c1cc[n+]([O-])cc1 | inactive | 
4 | CC(=O)N(CC(=O)N(C)C)c1ccccc1 | inactive | 
5 | COC(=O)C(C)=O | inactive | 
6 | Nc1ccc(C(=O)N2CC3CC(CN(Cc4ccccc4)C3)C2)cc1 | inactive | 
7 | CC(=O)O[C@@H]1C(=O)O[C@@H]2[C@H]1OC(=O)[C@@H]2OC(C)=O | inactive | 
8 | CC(C)NCC(O)COc1ccc(CC(N)=O)cc1 (stereo not drawn) | inactive | 
9 | Cc1c(Cn2ccnc2)c2ccccc2n1CCC(=O)O | inactive | 
10 | CCC(C)N(C)C(=O)c1cc2ccccc2c(-c2ccccc2Cl)n1 (stereo not drawn) | inactive | 
11 | CCN(CC)CCOc1ccc2c(c1)C(=O)c1cc(OCCN(CC)CC)ccc1-2 | inactive | 
12 | CCCCOc1ccc(CC(=O)NO)cc1 | inactive | 
13 | O=c1[nH]cnc2ccccc12 | inactive | 
14 | c1ccc(OCc2ccc(CCCN3CCOCC3)cc2)cc1 | inactive | 
15 | CCOC(=O)C1=C(C)NC(C)=C(C(=O)OC)C1c1cccc([N+](=O)[O-])c1 (stereo not drawn) | inactive | 
16 | CC(C)(C)c1cc(O)c(C(C)(C)C)cc1O | inactive | 
17 | Oc1ccc(C(O)CNCCCCCCNCC(O)c2ccc(O)c(O)c2)cc1O (stereo not drawn) | inactive | 
18 | CC[C@@H]1C[C@H](N(Cc2cc(C(F)(F)F)cc(C(F)(F)F)c2)C(C)=O)c2cc(C(F)(F)F)ccc2N1C(=O)OC(C)C | inactive | 
19 | CN(C(=O)CCCOc1ccc2[nH]c(=O)ccc2c1)C1CCCCC1 | inactive | 

Row | SMILES | Potency | activity change, negative = cytotoxicity
20 | CC(CN)CCCN (stereo not drawn) | inactive | 
21 | CCCCCOC(=O)c1ccc(O)cc1 | inactive | 
22 | C[C@H](CCC(=O)O)[C@H]1CC[C@H]2[C@@H]3[C@H](O)C[C@@H]4C[C@H](O)CC[C@]4(C)[C@H]3CC[C@]12C | inactive | 
23 | O=C(CCN1CCN2CCCC2C1)N1c2ccccc2Sc2ccc(Cl)cc21 (stereo not drawn) |  | -3.72% [at 15.8 µM] (inactive)
24 | CC(C)c1ccc2c(C(C)C)cc(C(C)C)c(S(=O)(=O)O)c2c1 | inactive | 
25 | CC1(C)CCC(C)(C)c2cc(NC(=O)c3ccc(C(=O)O)cc3)ccc21 | inactive | 
26 | O=C(/C=C/c1ccc(O)c(O)c1)O[C@@H]1C[C@](O)(C(=O)O)C[C@@H](O)[C@H]1O | inactive | 
27 | CCOc1nc2cccc(C(=O)O)c2n1Cc1ccc(-c2ccccc2-c2nn[nH]n2)cc1 | inactive | 
28 | CCc1nn(C2CCCCC2)c2cc(C3(C#N)CCC(C(=O)O)CC3)ccc12 (stereo not drawn) | inactive | 
29 | CCOc1ccc2[nH]cc(C(=O)NCc3ccccc3)c(=O)c2n1 | inactive | 
30 | CCCCc1cc2ccccc2c(OCCN(C)C)n1 | inactive | 
31 | CCCCC(CC)COCCCN (stereo not drawn) | inactive | 
32 | Oc1ccc2c(c1)OCO2 | inactive | 
33 | NC(N)=NN=C(/C=C/c1ccc([N+](=O)[O-])o1)/C=C/c1ccc([N+](=O)[O-])o1 | 21.3 µM (active) | 
34 | CCCCCCCCCCCCC(=O)O | inactive | 
35 | CCCCC(CC)(CO)CO | inactive | 
36 | SC1CCCC1 | inactive | 
37 | Cc1cc(O)ccc1N | inactive | 
38 | Cc1ccc(C(=O)C(C)CN2CCCCC2)cc1 (stereo not drawn) | inactive | 
